The whole screen tested about 69,000 compounds, of which about 8,600 (12%) showed an effect of 50% or more. Many of the other results were omitted from the sample, so strong results are more common in it than they were.

The test has as its system Plasmodium berghei. Nature of the test: Screen against P. berghei liver stage (PbLuc), transformed with Luciferase, at 10uM. It counts as functional, HepG2. The note with it: tested at 10 uM.
For the molecule `c1cnc(NC2COC3(CCN(Cc4cc[nH]n4)CC3)C2)nc1` (stereo unspecified), the INHIBITION came out at 26.3%.

Take `N#Cc1c2n(c3c(N)ncnc13)CCCCC2`: the INHIBITION worked out at 44.4%.

As for `COCC(=O)N1CCC2(CCCN(Cc3cnn(C)c3)C2)C1` (stereo unspecified), the INHIBITION stood at 47.4%. `CCn1c(C2CCCNC2)nn(Cc2ccc(C(=O)NC)o2)c1=O` (stereo unspecified): the INHIBITION was determined as 38.5%.

Turning to `CCNc1cc2c(nn1)CCN(C(=O)c1cccnc1N(C)C)C2`, the INHIBITION is on record as 17.05%. For `CCOc1cc(NC(=O)C2CC(=O)N(c3cccc(OC)c3)C2)ncn1` (stereo unspecified), the INHIBITION is 45.7%.

As to `COc1cccc(CN(C)C(=O)c2ccc(NC(C)=O)s2)c1OC`, the INHIBITION is reported as 61.1%.

For the molecule `CC(c1ccccc1)N(C)C(=O)CNCCn1cccn1` (stereo unspecified), the INHIBITION was 31.1%.

`CC(NCc1ccc(OCC(N)=O)cc1)c1ccc(Cl)c(Cl)c1` (stereo unspecified): the INHIBITION was -6.91%.

For `CN(CCc1ccccn1)C(=O)c1cn(CCN2CCNCC2)nn1`, the INHIBITION is given as -60.7%. With `O=C(NC1CC1)N1CCc2ccc(=O)n(CC3CC3)c2CC1`, the INHIBITION is given as -55.2%.

Take `O=C(N[C@H]1CCCC[C@@H]1O)c1cccc(-c2nc3ccccc3[nH]2)c1`: the INHIBITION was -13.2%. Turning to `Cc1noc(C)c1CN1CCO[C@H]2CN(Cc3nccn3C)C[C@H]21`, the INHIBITION is given as 0.72%. Consider `CC(C)n1nc2c(cc1=O)CN(c1ncnc3sccc13)CC2`, for which the INHIBITION is given as 88.5%. For `CC(C)C(Sc1nncn1C1CC1)C(=O)NCc1cccnc1` (stereo unspecified), the INHIBITION is given as -38%. With `CCNC(=O)NC(=O)CN1CCCC1c1nc(C2CCCCC2)co1` (stereo unspecified), the INHIBITION was 10.8%. For `O=C(NC1CCC1)[C@@H]1CCO[C@@H]2CCN(C3CCCC3)C[C@H]21`, the INHIBITION is -25.2%.

Take `CN(C)C(=O)N1CCCC(C(=O)N(C)CCCc2cnn(C)c2)C1` (stereo unspecified): the INHIBITION was 47.7%. As to `CCn1c(C)cc(C(=O)N2CCc3nnc(N)cc3C2)c1C`, the INHIBITION stood at 68.8%. For `CC(C)CN1C[C@H]2N(c3ncccn3)CCC[C@@]2(C(=O)NCC2CC2)C1`, the INHIBITION came out at 56.6%. Turning to `Cc1[nH]ccc1C(=O)Nc1cccc(CN2CCC(CO)CC2)c1`, the INHIBITION came out at 25.3%. As to `Cn1cc(CCNC(=O)N2CCCC(c3nncn3C)C2)cn1` (stereo unspecified), the INHIBITION is listed as -18%.

In the case of `CC(C)NC(=O)CN1CCN(CC2CCOc3ccccc3C2)CC1` (stereo unspecified), the INHIBITION is recorded as -19.8%.

Turning to `O=C(NC1CC1)c1cc(Cl)ccc1-n1cnnn1`, the INHIBITION was -3.59%. Consider `Cc1cc(C(=O)N2CCn3cc(CN4CCCCC4)nc3C2)no1`, for which the INHIBITION is on record as 17.1%. With `Cc1nn(C)c2c(=O)n(Cc3ccc(Cl)cc3)nnc12`, the INHIBITION stood at 48.25%. `O=C(c1cc[nH]n1)N1CCOCC2(C1)CN(c1ccccc1)C(=O)CO2` (stereo unspecified): the INHIBITION was -14.2%. `Cc1cc(NC(=O)C(C)Nc2cccc(COCc3ccco3)c2)no1` (stereo unspecified): the INHIBITION is listed as 11.1%. With `COc1cc(CNCCn2cc(C)cn2)cc2c1OCCO2` the figure was 17.8%; with `O=C(c1ccccc1)N1CCO[C@@H]2CN(c3cnccn3)C[C@@H]2C1`, 37.9%; with `CCC(O)CN1CCN(C(=O)c2cccn2Cc2cccnc2)CC1` (stereo unspecified), 7.12%. For `Cn1nc2c(cc1=O)CN(Cc1nc(-c3cccs3)no1)CC2`, the INHIBITION was found to be 26.1%. With `CN1CC2(CCN(C(=O)c3ccc(-n4cnnc4)cc3Cl)CC2)OC1=O`, the INHIBITION is recorded as -6.01%. Next, `CCc1ccc(-n2nnc(C(=O)O)c2-c2ccccn2)cc1`: 9.84%; `CCc1nccn1C1CCCN(C(=O)c2csc(C3CC3)n2)C1` (stereo unspecified): -4.16%; `CCOCCNC(=O)c1cccc(S(=O)(=O)NC[C@@H]2C[C@H](F)CN2)c1`: -3.87%. Next, `Cc1cnn(CC2CCCN2C(=O)CCc2cscn2)c1` (stereo unspecified): 19.965%; `O=S(=O)(c1cncc(F)c1)N1CCC2(CCOC2)C1` (stereo unspecified): -15.4%. As for `CNc1cc(C)nc(NCc2cc(C)cc3c(C)c(C)[nH]c23)n1`, the INHIBITION was 76.7%. `CC(C)n1nc2c(cc1=O)CN(c1nc3ccccc3s1)CC2`: the INHIBITION stood at 35%. `CC(Oc1ccccc1)C(=O)N1CCCN(Cc2nccn2C)CC1` (stereo unspecified): the INHIBITION worked out at 54.4%. For `CCc1n[nH]c(C2CN(Cc3nc(C4CC4)no3)CCO2)n1` (stereo unspecified), the INHIBITION was 64.9%.

`O=C(Nc1ccc(F)cc1)N1C[C@@H]2C[C@H](C(=O)N3CCOCC3)[C@H](C1)O2`: the INHIBITION was found to be 1.58%. `Cc1nc2c(Nc3cccc(C#N)c3)nc(N)nc2n1C`: the INHIBITION is -42.8%. With `Cn1cc(CN2CCC[C@]3(C[C@H](Oc4ccccn4)CO3)C2)cn1`, the INHIBITION is 46.4%. Take `COCCC1(C(=O)O)CCN(c2cc(C)c3ccccc3n2)CC1`: the INHIBITION turned out to be 62.8%. Consider `CN(C)c1nc2ncc(Cl)cc2cc1C#N`, for which the INHIBITION was determined as -8.35%. As to `Cc1cc(C)n2nc(C(=O)N3CCCC4(CNC(=O)O4)C3)cc2n1` (stereo unspecified), the INHIBITION is given as 27.4%.

`CC(C)CCN1CCc2[nH]nc(C(=O)N3CC=CC3)c2C1`: the INHIBITION was 50.3%. For the molecule `Cn1nnc2cc(C(=O)N3CCC(Nc4cccnn4)CC3)ccc21`, the INHIBITION is on record as 10%. With `Cc1nn(C)c(N2CCOCC2)c1CNC1CCc2ccccc21` (stereo unspecified) the figure was 7.08%; with `Cc1ccc2c(c1)C1(CCNCC1)CC2N1CCOCC1` (stereo unspecified), -58.9%; with `O=C(CC1COCCN1)N1CCCN(C2Cc3ccccc3C2)CC1` (stereo unspecified), -22.1%. Regarding `CC(=O)N1CCN(C(=O)CN(C)c2ccc(Cl)cn2)CC1`, the INHIBITION is listed as 25%. Regarding `CCn1nnc2c1C(COCCN(C)C)CN(Cc1ccc(C)s1)C2` (stereo unspecified), the INHIBITION amounted to -22.1%. On to `COc1ccc(-n2cccn2)c(CN2CCC(O)(CO)CC2)c1`, for which the INHIBITION is 21.2%. Regarding `Cn1c2c(ccc1=O)CC(NS(C)(=O)=O)CC2` (stereo unspecified), the INHIBITION is given as 45.5%. Turning to `CN(Cc1ccccc1)S(=O)(=O)N1C[C@@H](C(=O)O)[C@H](C2CC2)C1`, the INHIBITION came out at 61.8%. For `O=C([C@H]1C[C@H]2CN(c3ncc(F)cn3)C[C@@H]1O2)N1CCOCC1`, the INHIBITION is given as 17.7%. As to `CCc1c(C)[nH]c(C(C)(N)CC)nc1=O` (stereo unspecified), the INHIBITION is recorded as 29.7%. As to `CC(NCc1cc(O)c2cccc(F)c2n1)c1ccc(S(C)(=O)=O)cc1` (stereo unspecified), the INHIBITION is 15.1%.

As to `O=C(NCc1cccnc1N1CCCC(O)C1)c1ccc2[nH]nnc2c1` (stereo unspecified), the INHIBITION stood at 18.6%. Next, `O=C(C1CC1)N1CCC2(CC1)CNc1ccc(F)cc12`: 8.85%. Consider `Cc1cnn(CC2CN(CC(=O)N(C)Cc3ccccc3)CCO2)c1` (stereo unspecified), for which the INHIBITION is 13.3%. With `CC(=O)N1CCC2(CCN(CC3CCCCC3)C2)CC1`, the INHIBITION amounted to 51.9%. For the molecule `Cc1nnc(CN(Cc2ccc3c(c2)OCO3)C2CCCCC2)o1`, the INHIBITION is reported as -9.76%. Turning to `Cc1cccc(-n2ncc3c2CCCC3NCc2cccc(O)c2)c1C` (stereo unspecified), the INHIBITION was 31.9%.

With `Cc1nc(CN2C(=O)COC3(CCN(Cc4ccsc4)CC3)C2C)cs1` (stereo unspecified), the INHIBITION was 38.2%. In the case of `Cc1cnc(N2CCC3(CC2)COCCN(C(C)C)C3)nc1`, the INHIBITION is 12.2%.

Turning to `O=C(CC1CNCCO1)N1CCC(c2cc(N3CCCC3)ncn2)CC1` (stereo unspecified), the INHIBITION came to -23.2%. For `CC(NCCCN1CCCC1=O)c1cc(Br)ccc1O` (stereo unspecified), the INHIBITION is recorded as -1.3%. On to `CCC(=O)N1CCC2(CC1)C(=O)N(C)CCN2Cc1csc(C)n1`, for which the INHIBITION is reported as 13.6%.

In the case of `CCN(Cc1noc(C2CCC2)n1)C(=O)c1cnc2ccccc2c1`, the INHIBITION came out at 7.44%. As for `CC(CNC1CCN(c2ccccn2)CC1)Oc1ccc(F)cc1` (stereo unspecified), the INHIBITION is 65.4%.

For the molecule `CN1CCCc2cc(CNC(=O)c3ccncc3)ccc21`, the INHIBITION came out at 63.9%.

As for `CC(=O)NCc1cc2n(n1)CCN(Cc1cc(-c3ccccc3)no1)C2`, the INHIBITION is 32.2%. With `Cc1cc(=O)n2ncnc2n1CC(O)COCc1ccccc1Cl` (stereo unspecified), the INHIBITION is on record as 55.4%. With `CC(=O)N1CCOC2(CCCN(Cc3ccc(Cl)c(C(F)(F)F)c3)C2)C1` (stereo unspecified), the INHIBITION is on record as 30.3%. Consider `CN(C)C(=O)N1CCC2(CC1)CCN(c1ncccn1)C2`, for which the INHIBITION was found to be -26.1%.

As for `CCc1ccc2nc(-c3cnn(C)c3)cc(C(=O)N3CCCC3)c2c1`, the INHIBITION turned out to be 7.3%. On to `CC(C)C1CN(C(=O)c2cc(=O)[nH]c(=O)[nH]2)CCC(=O)N1CC1CC1` (stereo unspecified), for which the INHIBITION came to 9.35%. With `c1cncc(CN2CCC3(CCCN(c4nncs4)C3)C2)c1` (stereo unspecified) the figure was -11.6%; with `CN(C)Cc1nc2c(o1)CN(C(=O)NCc1cccc(F)c1)C2`, 13.7%; with `CN1CCOC(CNC(=O)Cc2coc(-c3ccccc3)n2)C1` (stereo unspecified), -33.9%. As for `Cc1c(C(=O)N2CCN(C)CC2)n(C)c2ccc(Cl)cc12`, the INHIBITION came to 20.9%. Turning to `CCN(C(=O)CN1CCCN(c2nc(C)ns2)CC1)C1CC1`, the INHIBITION was 68.5%. Regarding `CCN(C)C(=O)c1ccnn1-c1ccc2ccccn12`, the INHIBITION stood at 51.2%. Consider `c1ccc(-n2ncc(CN3CCCC3Cn3cccn3)n2)cc1` (stereo unspecified), for which the INHIBITION is on record as -0.75%. In the case of `O=S(=O)(C1CC1)N1CCO[C@@H]2CC(COCc3cccnc3)C[C@H]21` (stereo partly specified), the INHIBITION was found to be 34.5%.

Regarding `Cc1ccsc1C1CC(=O)Nc2c1cnn2C(C)C` (stereo unspecified), the INHIBITION worked out at 11.9%. Take `Oc1cc(C2CCNCC2)nc(-c2ccsc2)n1`: the INHIBITION stood at -33.6%. For the molecule `CCN1CCC(CNC(=O)C2(c3cccc(C)c3)CCCCC2)CC1`, the INHIBITION was -3.2%. Consider `CCN1CC(NC(=O)Nc2nc(C)n(C(C)C)n2)CC1=O` (stereo unspecified), for which the INHIBITION is listed as 64.4%. Regarding `CNC(=O)[C@H]1C[C@@H]2CN(Cc3cccnc3OC)C[C@@H]2N1C(C)C`, the INHIBITION is 33.4%.

For the molecule `CN(C)C(=O)CN1CCCC1c1nc(N)ncc1-c1ccc(F)cc1` (stereo unspecified), the INHIBITION is recorded as 34%. For `CCOc1c(F)cccc1C(=O)N(CC)C(C)c1ccncc1` (stereo unspecified), the INHIBITION is 31.2%. With `CC1c2ncc(Cn3cccn3)n2CCN1c1ncccn1` (stereo unspecified) the figure was 23.1%. Next, `O=C(c1ncccn1)N1C[C@@H]2COC[C@]2(c2nnc(C3CC3)o2)C1`: -36.5%. Next, `COc1ccc(N2CCOCC3(CCCN(c4cnccn4)C3)C2)cc1` (stereo unspecified): 53.9%; `CC(O)(CNc1ccc(Cl)c(C#N)n1)c1ccccc1` (stereo unspecified): -25%. For `O=C(O)CC(CC(=O)NCc1ccsc1)c1cccs1` (stereo unspecified), the INHIBITION turned out to be -24%. Next, `Cc1csc(CCCNc2ccc(S(N)(=O)=O)cc2C#N)n1`: 66.5%; `Cc1nc(N2CCOCC2)nc2c1CCN(C(=O)C1(C#N)CC1)CC2`: 30.3%; `CCC1=N[C@@]2(CC[C@@H]3CN(Cc4ccc(Cl)cc4)C[C@@H]32)C(=O)N1C`: 50.6%. For `CCc1ncncc1C(=O)N1CCN(Cc2cscn2)CC1`, the INHIBITION worked out at 15.5%. With `CC(C)NC(=O)[C@@H]1CN(C)C[C@]12COc1ccc(F)cc1C2=O` the figure was 12.515%.
